Reference: PubChem BioAssay AID1159580 (chemical genetic matrix, 2015)
Among all 5,500 compounds or so, about 2,000 (36%) were called active. Inconclusive results (about 18%) are left out. Cut-off read from the data, not from the text of the source: active = normalized growth mostly below about 0.91 (no sharp cut-off); inconclusive = no clear call, values can overlap the other calls; inactive = mostly above about 0.92. Some of the results follow.

Experiment: chemical genetic growth profiling, strain panel (AID 1159580);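 note: tested at 20 µM; growth read once vehicle control cultures reached saturation at 30 °C; 1 = growth at the plate median or of vehicle wells; lower values mean less growth of the strain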
Conditions: growth OD
[1] = S. cerevisiae deletion strains, locus YAL013W, strain DEP1, stronger effect = lower value
[2] = S. cerevisiae deletion strains, locus YBR229C, strain ROT2, stronger effect = lower value
[3] = S. cerevisiae deletion strains, locus YDL101C, strain DUN1, stronger effect = lower value
[4] = S. cerevisiae deletion strains, locus YDR150W, strain NUM1, stronger effect = lower value
[5] = S. cerevisiae deletion strains, locus YEL061C, strain CIN8, stronger effect = lower value
[6] = S. cerevisiae deletion strains, locus YGR078C, strain PAC10, stronger effect = lower value
[7] = S. cerevisiae deletion strains, locus YHR030C, strain SLT2, stronger effect = lower value
[8] = S. cerevisiae deletion strains, locus YHR087W, strain rtc3, stronger effect = lower value
[9] = S. cerevisiae deletion strains, locus YJR043C, strain POL32, stronger effect = lower value
[10] = S. cerevisiae deletion strains, locus YJR075W, strain HOC1, stronger effect = lower value
[11] = S. cerevisiae deletion strains, locus YLR039C, strain RIC1, stronger effect = lower value
[12] = S. cerevisiae deletion strains, locus YLR058C, strain SHM2 (second series), stronger effect = lower value
[13] = S. cerevisiae deletion strains, locus YLR085C, strain ARP6, stronger effect = lower value
[14] = S. cerevisiae deletion strains, locus YLR262C, strain YPT6, stronger effect = lower value
[15] = S. cerevisiae deletion strains, locus YML094W, strain GIM5, stronger effect = lower value
[16] = S. cerevisiae deletion strains, locus YMR219W, strain ESC1, stronger effect = lower value
[17] = S. cerevisiae deletion strains, locus YMR263W, strain SAP30, stronger effect = lower value
[18] = S. cerevisiae deletion strains, locus YMR307W, strain GAS1, stronger effect = lower value
[19] = S. cerevisiae deletion strains, locus YNL153C, strain GIM3, stronger effect = lower value
[20] = S. cerevisiae deletion strains, locus YNL298W, strain CLA4 (second series), stronger effect = lower value
[21] = S. cerevisiae deletion strains, locus YNL322C, strain KRE1, stronger effect = lower value
[22] = S. cerevisiae deletion strains, locus YNR030W, strain Alg12, stronger effect = lower value
[23] = S. cerevisiae deletion strains, locus YPL055C, strain LGE1, stronger effect = lower value
[24] = S. cerevisiae deletion strains, locus YPL241C, strain CIN2, stronger effect = lower value
[25] = S. cerevisiae deletion strains, locus YPR135W, strain CTF4, stronger effect = lower value
[26] = S. cerevisiae deletion strains, locus YGR229C, strain SMI1, stronger effect = lower value

Measured: normalized growth

O=c1cc(C(F)(F)F)[nH]c2cc(Cl)cc(Cl)c12
active: [1] 0.59 | [2] 0.47 | S. cerevisiae deletion strains, locus YCL061C, strain MRC1, stronger effect = lower value 0.649 | [3] 0.513 | [4] 0.627 | [5] 0.745 | [6] 0.475 | [7] 0.564 | [8] 0.544 | [9] 0.697 | [10] 0.514 | [11] 0.356 | [12] 0.694 | [13] 0.487 | [14] 0.428 | [15] 0.854 | [16] 0.612 | [17] 0.456 | [18] 0.561 | S. cerevisiae deletion strains, locus YNL128W, strain TEP1, stronger effect = lower value 0.881 | [19] 0.534 | [20] 0.742 | [21] 0.798 | [22] 0.664 | [23] 0.523 | [24] 0.748 | S. cerevisiae strains, strain wild type, stronger effect = lower value 0.836
inactive: S. cerevisiae deletion strains, locus YJL187C, strain SWE1, stronger effect = lower value 1.01 | [25] 0.714

O=C(O)/C(=C/c1c(C(=O)O)[nH]c2cc(Cl)cc(Cl)c12)c1ccccc1
inactive: [1] 0.99 | S. cerevisiae deletion strains, locus YAL040C, strain CLN3, stronger effect = lower value 1.07 | S. cerevisiae deletion strains, locus YCL061C, strain MRC1 (second series), stronger effect = lower value 0.977 | [4] 0.979 | S. cerevisiae deletion strains, locus YDR363W, strain ESC2, stronger effect = lower value 1.03 | S. cerevisiae deletion strains, locus YER002W, strain NOP16, stronger effect = lower value 0.993 | [26] 0.999 | [10] 0.988 | [17] 0.979 | [18] 1.01 | S. cerevisiae deletion strains, locus YNL175C, strain NOP13, stronger effect = lower value 0.996 | S. cerevisiae deletion strains, locus YNL197C, strain WHI3, stronger effect = lower value 0.98 | S. cerevisiae deletion strains, locus YNL224C, strain SQS1, stronger effect = lower value 0.977 | [21] 0.975 | S. cerevisiae deletion strains, locus YOR083W, strain WHI5 (second series), stronger effect = lower value 0.99 | [23] 0.985

O=c1cc(C(F)(F)F)[nH]c2c(Cl)cccc12
inactive: [4] 0.86 | [7] 0.847 | [11] 0.846 | [13] 0.827 | [14] 0.847 | [15] 0.938 | [20] 0.902 | [22] 0.919 | S. cerevisiae deletion strains, locus YOL006C, strain TOP1, stronger effect = lower value 0.913 | [24] 0.935 | [25] 0.874
active: [1] 0.884 | [2] 0.816 | [3] 0.883 | [5] 0.886 | [6] 0.813 | [26] 0.929 | [8] 0.831 | [9] 0.905 | [10] 0.779 | [12] 0.84 | [16] 0.831 | [17] 0.844 | [19] 0.86 | [21] 0.863 | [23] 0.823
